# Molecular target: AgAbp1
# Test: SPOT peptide array binding signal intensity (averaged, normalized) (arbitrary units (background-subtracted, floor 0; scale differs between SH3 domains)); higher = stronger binding of the SH3 domain to the peptide
# Method in brief: (§1)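 The binding signal is the normalized, background-subtracted spot intensity averaged over replicates; its arbitrary units differ between domains. It was obtained by incubating 10 μg/ml GST-fused SH3 domains from four yeast species overnight at 4°C in TBS-based blocking buffer on cellulose membranes with synthetic 15-mer peptides, cysteines replaced by serines, then detecting with anti-GST antibody, HRP anti-mouse secondary and luminol.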
row,Binder,SPOT peptide array binding signal intensity
1,APPPPPRRATPEKKP,79

# Molecular target: AgBbc1
# Test: as above
# Method in brief: as §1
row,Binder,SPOT peptide array binding signal intensity
1,APPPPPRRATPEKKP,202

# Molecular target: AgBem1-D1
# Test: as above
# Method in brief: as §1
row,Binder,SPOT peptide array binding signal intensity
1,APPPPPRRATPEKKP,24.5

# Molecular target: AgBzz1-D1
# Test: as above
# Method in brief: as §1
row,Binder,SPOT peptide array binding signal intensity
1,APPPPPRRATPEKKP,84

# Molecular target: AgBzz1-D2
# Test: as above
# Method in brief: as §1
row,Binder,SPOT peptide array binding signal intensity
1,APPPPPRRATPEKKP,29.5

# Molecular target: AgCyk3
# Test: as above
# Method in brief: as §1
row,Binder,SPOT peptide array binding signal intensity
1,APPPPPRRATPEKKP,≤ 0

# Molecular target: AgFus1
# Test: as above
# Method in brief: as §1
row,Binder,SPOT peptide array binding signal intensity
1,APPPPPRRATPEKKP,≤ 0

# Molecular target: AgHof1
# Test: as above
# Method in brief: as §1
row,Binder,SPOT peptide array binding signal intensity
1,APPPPPRRATPEKKP,0.75

# Molecular target: AgHse1
# Test: as above
# Method in brief: as §1
row,Binder,SPOT peptide array binding signal intensity
1,APPPPPRRATPEKKP,17

# Molecular target: AgLsb1
# Test: as above
# Method in brief: as §1
row,Binder,SPOT peptide array binding signal intensity
1,APPPPPRRATPEKKP,17.5

# Molecular target: AgLsb4
# Test: as above
# Method in brief: as §1
row,Binder,SPOT peptide array binding signal intensity
1,APPPPPRRATPEKKP,192

# Molecular target: AgMyo5
# Test: as above
# Method in brief: as §1
row,Binder,SPOT peptide array binding signal intensity
1,APPPPPRRATPEKKP,4

# Molecular target: AgNbp2
# Test: as above
# Method in brief: as §1
row,Binder,SPOT peptide array binding signal intensity
1,APPPPPRRATPEKKP,≤ 0

# Molecular target: AgRvs167
# Test: as above
# Method in brief: as §1
row,Binder,SPOT peptide array binding signal intensity
1,APPPPPRRATPEKKP,209

# Molecular target: AgSho1
# Test: as above
# Method in brief: as §1
row,Binder,SPOT peptide array binding signal intensity
1,APPPPPRRATPEKKP,1.5

# Molecular target: AgSla1-D1-D2
# Test: as above
# Method in brief: as §1
row,Binder,SPOT peptide array binding signal intensity
1,APPPPPRRATPEKKP,≤ 0

# Molecular target: AgSla1-D3
# Test: as above
# Method in brief: as §1
row,Binder,SPOT peptide array binding signal intensity
1,APPPPPRRATPEKKP,1.5

# Molecular target: CaAbp1-D1
# Test: as above
# Method in brief: as §1
row,Binder,SPOT peptide array binding signal intensity
1,APPPPPRRATPEKKP,62

# Molecular target: CaAbp1-D2
# Test: as above
# Method in brief: as §1
row,Binder,SPOT peptide array binding signal intensity
1,APPPPPRRATPEKKP,58

# Molecular target: CaBbc1
# Test: as above
# Method in brief: as §1
row,Binder,SPOT peptide array binding signal intensity
1,APPPPPRRATPEKKP,368

# Molecular target: CaBem1-D1
# Test: as above
# Method in brief: as §1
row,Binder,SPOT peptide array binding signal intensity
1,APPPPPRRATPEKKP,1

# Molecular target: CaBzz1-D1
# Test: as above
# Method in brief: as §1
row,Binder,SPOT peptide array binding signal intensity
1,APPPPPRRATPEKKP,1050

# Molecular target: CaBzz1-D2
# Test: as above
# Method in brief: as §1
row,Binder,SPOT peptide array binding signal intensity
1,APPPPPRRATPEKKP,156

# Molecular target: CaCyk3
# Test: as above
# Method in brief: as §1
row,Binder,SPOT peptide array binding signal intensity
1,APPPPPRRATPEKKP,18.5

# Molecular target: CaFus1
# Test: as above
# Method in brief: as §1
row,Binder,SPOT peptide array binding signal intensity
1,APPPPPRRATPEKKP,52.5

# Molecular target: CaHof1
# Test: as above
# Method in brief: as §1
row,Binder,SPOT peptide array binding signal intensity
1,APPPPPRRATPEKKP,73

# Molecular target: CaHse1
# Test: as above
# Method in brief: as §1
row,Binder,SPOT peptide array binding signal intensity
1,APPPPPRRATPEKKP,3

# Molecular target: CaLsb1
# Test: as above
# Method in brief: as §1
row,Binder,SPOT peptide array binding signal intensity
1,APPPPPRRATPEKKP,≤ 0

# Molecular target: CaLsb4
# Test: as above
# Method in brief: as §1
row,Binder,SPOT peptide array binding signal intensity
1,APPPPPRRATPEKKP,1860

# Molecular target: CaMyo5
# Test: as above
# Method in brief: as §1
row,Binder,SPOT peptide array binding signal intensity
1,APPPPPRRATPEKKP,2.5

# Molecular target: CaNbp2
# Test: as above
# Method in brief: as §1
row,Binder,SPOT peptide array binding signal intensity
1,APPPPPRRATPEKKP,53

# Molecular target: CaRvs167
# Test: as above
# Method in brief: as §1
row,Binder,SPOT peptide array binding signal intensity
1,APPPPPRRATPEKKP,94.7

# Molecular target: CaRvs167-3
# Test: as above
# Method in brief: as §1
row,Binder,SPOT peptide array binding signal intensity
1,APPPPPRRATPEKKP,1

# Molecular target: CaSho1
# Test: as above
# Method in brief: as §1
row,Binder,SPOT peptide array binding signal intensity
1,APPPPPRRATPEKKP,≤ 0

# Molecular target: CaSla1-D1-D2
# Test: as above
# Method in brief: as §1
row,Binder,SPOT peptide array binding signal intensity
1,APPPPPRRATPEKKP,1170

# Molecular target: CaSla1-D3
# Test: as above
# Method in brief: as §1
row,Binder,SPOT peptide array binding signal intensity
1,APPPPPRRATPEKKP,3

# Molecular target: ScAbp1
# Test: as above
# Method in brief: as §1
row,Binder,SPOT peptide array binding signal intensity
1,APPPPPRRATPEKKP,69

# Molecular target: ScBbc1
# Test: as above
# Method in brief: as §1
row,Binder,SPOT peptide array binding signal intensity
1,APPPPPRRATPEKKP,54.8

# Molecular target: ScBem1-D1
# Test: as above
# Method in brief: as §1
row,Binder,SPOT peptide array binding signal intensity
1,APPPPPRRATPEKKP,≤ 0

# Molecular target: ScBzz1-D1
# Test: as above
# Method in brief: as §1
row,Binder,SPOT peptide array binding signal intensity
1,APPPPPRRATPEKKP,14

# Molecular target: ScBzz1-D2
# Test: as above
# Method in brief: as §1
row,Binder,SPOT peptide array binding signal intensity
1,APPPPPRRATPEKKP,10

# Molecular target: ScCyk3
# Test: as above
# Method in brief: as §1
row,Binder,SPOT peptide array binding signal intensity
1,APPPPPRRATPEKKP,≤ 0

# Molecular target: ScFus1
# Test: as above
# Method in brief: as §1
row,Binder,SPOT peptide array binding signal intensity
1,APPPPPRRATPEKKP,3

# Molecular target: ScHof1
# Test: as above
# Method in brief: as §1
row,Binder,SPOT peptide array binding signal intensity
1,APPPPPRRATPEKKP,9.75

# Molecular target: ScHse1
# Test: as above
# Method in brief: as §1
row,Binder,SPOT peptide array binding signal intensity
1,APPPPPRRATPEKKP,30

# Molecular target: ScLsb1
# Test: as above
# Method in brief: as §1
row,Binder,SPOT peptide array binding signal intensity
1,APPPPPRRATPEKKP,43.8

# Molecular target: ScLsb2
# Test: as above
# Method in brief: as §1
row,Binder,SPOT peptide array binding signal intensity
1,APPPPPRRATPEKKP,9

# Molecular target: ScLsb3
# Test: as above
# Method in brief: as §1
row,Binder,SPOT peptide array binding signal intensity
1,APPPPPRRATPEKKP,1690

# Molecular target: ScLsb4
# Test: as above
# Method in brief: as §1
row,Binder,SPOT peptide array binding signal intensity
1,APPPPPRRATPEKKP,375

# Molecular target: ScMyo3
# Test: as above
# Method in brief: as §1
row,Binder,SPOT peptide array binding signal intensity
1,APPPPPRRATPEKKP,111

# Molecular target: ScMyo5
# Test: as above
# Method in brief: as §1
row,Binder,SPOT peptide array binding signal intensity
1,APPPPPRRATPEKKP,29.5

# Molecular target: ScNbp2
# Test: as above
# Method in brief: as §1
row,Binder,SPOT peptide array binding signal intensity
1,APPPPPRRATPEKKP,≤ 0

# Molecular target: ScPex13
# Test: as above
# Method in brief: as §1
row,Binder,SPOT peptide array binding signal intensity
1,APPPPPRRATPEKKP,89.2

# Molecular target: ScRvs167
# Test: as above
# Method in brief: as §1
row,Binder,SPOT peptide array binding signal intensity
1,APPPPPRRATPEKKP,963

# Molecular target: ScSho1
# Test: as above
# Method in brief: as §1
row,Binder,SPOT peptide array binding signal intensity
1,APPPPPRRATPEKKP,56

# Molecular target: ScSla1-D1-D2
# Test: as above
# Method in brief: as §1
row,Binder,SPOT peptide array binding signal intensity
1,APPPPPRRATPEKKP,459

# Molecular target: ScSla1-D3
# Test: as above
# Method in brief: as §1
row,Binder,SPOT peptide array binding signal intensity
1,APPPPPRRATPEKKP,3.25

# Molecular target: SpAbp1-D1
# Test: as above
# Method in brief: as §1
row,Binder,SPOT peptide array binding signal intensity
1,APPPPPRRATPEKKP,165

# Molecular target: SpBbc1
# Test: as above
# Method in brief: as §1
row,Binder,SPOT peptide array binding signal intensity
1,APPPPPRRATPEKKP,2.5

# Molecular target: SpBzz1-D1
# Test: as above
# Method in brief: as §1
row,Binder,SPOT peptide array binding signal intensity
1,APPPPPRRATPEKKP,814

# Molecular target: SpBzz1-D2
# Test: as above
# Method in brief: as §1
row,Binder,SPOT peptide array binding signal intensity
1,APPPPPRRATPEKKP,1.25

# Molecular target: SpCyk3
# Test: as above
# Method in brief: as §1
row,Binder,SPOT peptide array binding signal intensity
1,APPPPPRRATPEKKP,3

# Molecular target: SpHof1
# Test: as above
# Method in brief: as §1
row,Binder,SPOT peptide array binding signal intensity
1,APPPPPRRATPEKKP,15.8

# Molecular target: SpHof1-2
# Test: as above
# Method in brief: as §1
row,Binder,SPOT peptide array binding signal intensity
1,APPPPPRRATPEKKP,17

# Molecular target: SpHof1-3
# Test: as above
# Method in brief: as §1
row,Binder,SPOT peptide array binding signal intensity
1,APPPPPRRATPEKKP,270

# Molecular target: SpHse1
# Test: as above
# Method in brief: as §1
row,Binder,SPOT peptide array binding signal intensity
1,APPPPPRRATPEKKP,42.5

# Molecular target: SpLsb1
# Test: as above
# Method in brief: as §1
row,Binder,SPOT peptide array binding signal intensity
1,APPPPPRRATPEKKP,10.2

# Molecular target: SpLsb4
# Test: as above
# Method in brief: as §1
row,Binder,SPOT peptide array binding signal intensity
1,APPPPPRRATPEKKP,1240

# Molecular target: SpMyo1
# Test: as above
# Method in brief: as §1
row,Binder,SPOT peptide array binding signal intensity
1,APPPPPRRATPEKKP,998

# Molecular target: SpNbp2
# Test: as above
# Method in brief: as §1
row,Binder,SPOT peptide array binding signal intensity
1,APPPPPRRATPEKKP,≤ 0

# Molecular target: SpPex13
# Test: as above
# Method in brief: as §1
row,Binder,SPOT peptide array binding signal intensity
1,APPPPPRRATPEKKP,1

# Molecular target: SpRvs167
# Test: as above
# Method in brief: as §1
row,Binder,SPOT peptide array binding signal intensity
1,APPPPPRRATPEKKP,999

# Molecular target: SpSla1-D1-D2
# Test: as above
# Method in brief: as §1
row,Binder,SPOT peptide array binding signal intensity
1,APPPPPRRATPEKKP,112

# Molecular target: SpSla1-D3
# Test: as above
# Method in brief: as §1
row,Binder,SPOT peptide array binding signal intensity
1,APPPPPRRATPEKKP,3

# Source: the supplement of paper PMC4466140
